# Experimental data: PubChem BioAssay (NCATS)
# Results filed as inconclusive are left out. Activity calls are given as the source filed them. The call rests on the fitted dose curve; in most records, active means well fitted inhibition curve with a large enough effect; inconclusive means small, poorly fitted or top-dose-only effect; inactive means flat fitted curve, though single readings scatter.
# Target: Calcium and integrin-binding protein 1 (Homo sapiens) (UniProt Q99828)
# Assay: Primary qHTS for Identification of Calcium Integrin Binding Protein 1 (CIB1) Competitor (AID 1508620); further: top concentration of the series differs between compounds
# Conditions: CIB1-GST / FITC-alphaIIb peptide fluorescence polarization; series mostly up to 114 µM; activity change, negative = inhibition: at the top concentration
# In short: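 Fluorescence polarization competition: GST-tagged CIB1 (1 uM final) preincubated with compound 15 min at room temperature, then FITC-labelled alphaIIb peptide (100 nM final) added. After 15 min at room temperature, polarization read at Ex 480/Em 540.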
# On the % scale 0 is the no-effect control and ±100 the full control effect.
# Sequence of Calcium and integrin-binding protein 1 (Homo sapiens) (Q99828 whole entry, looked up): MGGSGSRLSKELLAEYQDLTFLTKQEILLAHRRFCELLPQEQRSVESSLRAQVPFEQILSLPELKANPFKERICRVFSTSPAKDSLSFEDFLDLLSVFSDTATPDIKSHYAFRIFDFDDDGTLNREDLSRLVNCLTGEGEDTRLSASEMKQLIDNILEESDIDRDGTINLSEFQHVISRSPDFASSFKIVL
row,Compound,"activity change, negative = inhibition"
1,CC1=C(C(=O)Nc2ccccc2)C(c2ccccc2Cl)N=C(Nc2nc3ccccc3o2)N1 (configuration not stated),6.99% (inactive)
2,O=C(N1CCc2ccc(S(=O)(=O)N3CCN(S(=O)(=O)c4ccc5c(c4)OCCO5)CC3)cc2C1)C(F)(F)F,4.53% (inactive)
3,Cn1nnnc1Sc1ncnc2scc(-c3cccc(Br)c3)c12,2.72% (inactive)
4,Cc1nc(-c2ccc(S(=O)(=O)Nc3ccc(C)c(C)c3)s2)cs1,3.06% (inactive)
5,N#Cc1c(-c2ccc(F)c(Br)c2)no[n+]1[O-],-14.7% (inactive)
6,CCOc1cccc(-c2cc(-c3n[nH]c(=S)n3CC)c3ccccc3n2)c1,-4.54% (inactive)
7,CC(=O)Nc1sc2c(c1C(O)c1nc3ccccc3s1)CCN(C(C)C)C2 (configuration not stated),-1.12% (inactive)
8,Cc1cc2c(s1)c1cnn(Cc3c(Cl)cccc3Br)c(=O)c1n2C,6.86% (inactive)
9,CC(=O)Nc1sc2c(c1-c1ccc(OC(F)(F)F)cc1)CCNC2,-1.13% (inactive)
10,COc1cccc(-c2ccc(CNc3ccc(N4CCN(C(=O)OC(C)(C)C)CC4)cc3)o2)c1,2.18% (inactive)
11,Cc1cc(C)nc(NC(=S)N2CCN(c3nccc4ccccc34)CC2)c1,-7.65% (inactive)
12,COc1cccc(-c2ccc3ncnc(NCc4cccc(C)c4)c3c2)c1,4.84% (inactive)
13,Cc1c(P(=S)(c2ccccc2)c2ccccc2)[n+]2ccccc2n1CCCCc1ccccc1,3.71% (inactive)
14,COc1cccc(CNc2ccc(S(=O)(=O)Nc3nc4c(C)cccc4s3)cc2)c1O,-19.2% (inactive)
15,CC(C)(C)OC(=O)Cc1nnc(-c2cc3ccccc3[nH]2)o1,2.94% (inactive)
16,Cc1ccc(CNc2nc(-c3ccccc3C(F)(F)F)nc3ccccc23)cc1,2.08% (inactive)
17,Cc1nnc(CN(C)c2ncnc3ccc(-c4ccc5c(c4)OCO5)cc23)o1,-6.68% (inactive)
18,CCN(CC)c1cc2c(cc1S(=O)(=O)Nc1ccc(C)c(C)c1)CCC(=O)N2,4.9% (inactive)
19,Cc1ccc2nc3sc(C(=O)NCCCN(C)C)cc3cc2c1,4.79% (inactive)
20,Cc1c(C(=O)OCC2CC2)[nH]c2c1C(=O)CC(c1ccco1)C2 (configuration not stated),-14.1% (inactive)
21,N#Cc1cccc(CSc2nc3ncc(Br)cc3[nH]2)c1,-23.2% (inactive)
22,CCCCN(C)C(=O)Cn1nc(-c2ccc(C(F)(F)F)cc2)ccc1=O,-5.11% (inactive)
